According to PubChem BioAssay (Tox21):
Records with an inconclusive call do not appear. Active and inactive are the calls of the source. Unless noted, calls come from the whole dose curve; as a rule, active = well fitted curve in the direction sought with a large enough effect in the repeat runs; inconclusive = weak or mixed curves; inactive = no such curve, though single readings can be large; an effect the other way counts as inactive or inconclusive.

Tests used:
[1] = qHTS assay to identify small molecule agonists of the vitamin D receptor (VDR) signaling pathway - cell viability counter screen (AID 743224); note: series mostly up to about 63 µM; % is set by controls: 0 for no effect and ±100 for the full control effect; nearly all actives have a fitted effect of over 50% in size
Outline: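 Luminescence from CellTiter-Glo, read after 30 min at room temperature, reports viability of VDR-bla cells treated with compounds for 16 h at 37C in the wells used for the beta-lactamase FRET read.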

[2] = qHTS assay to identify small molecule agonists of the NFkB signaling pathway (AID 1159509; active = well fitted curve in the direction sought with a large enough effect in the signal ratio in the repeat runs, not every such curve was filed as active; the % refers to the signal ratio; note: series mostly up to about 61 µM; % is set by controls: 0 for no effect and ±100 for the full control effect)
Outline: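 NFkB-bla ME-180 cells carry a beta-lactamase reporter under an NF-kB response element. They were plated overnight, then exposed to compounds for 5 h at 37 C. Read-out is LiveBLAzer FRET after 1.5 hr at room temperature (405 nm excitation; 460/530 nm emission).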

[3] = qHTS assay to identify small molecule agonists of the NFkB signaling pathway - cell viability counter screen (AID 1159515; calls by dose curve; note: series mostly up to about 61 µM; % is set by controls: 0 for no effect and ±100 for the full control effect; nearly all actives have a fitted effect of over 55% in size)
Outline: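 Luminescence from CellTiter-Glo (30 min, room temperature) gives viability, measured in the same wells as the beta-lactamase reporter read. Cells were NFkB-bla ME-180, 2,000 per well, treated 5 hr with compounds.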

[4] = qHTS assay to identify small molecule agonists of the endoplasmic reticulum stress response signaling pathway (AID 1159516; active = well fitted activation curve with a large enough effect in the signal ratio in the repeat runs, not every such curve was filed as active; the % refers to the signal ratio; note: % is set by controls: 0 for no effect and ±100 for the full control effect)
Outline: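 Read-out is beta-lactamase cleavage of a FRET substrate (405 nm excitation; 460 and 530 nm emissions) in ESRE-bla HeLa cells after a 5 hr compound exposure at 37 C. Substrate incubation ran 2 hr at room temperature.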

[5] = qHTS assay to identify small molecule agonists of the endoplasmic reticulum stress response signaling pathway - cell viability counter screen (AID 1159517; calls by dose curve;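 note: HeLa cells carrying an ER stress response element beta-lactamase reporter; series mostly up to about 61 µM; % is set by controls: 0 for no effect and ±100 for the full control effect; nearly all actives have a fitted effect of over 50% in size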)
Outline: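 CellTiter-Glo was added to wells already read for beta-lactamase FRET, and luminescence was recorded 30 min later. Cells: ESRE-bla HeLa, 1,500 per well, compound exposure 5 hr at 37 C.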

[6] = qHTS assay to identify small molecule antagonists of the retinoid-related orphan receptor gamma (ROR-gamma) signaling pathway - cell viability counter screen (AID 1159520); note: % is set by controls: 0 for no effect and ±100 for the full control effect; nearly all actives have a fitted effect of over 50% in size
Outline: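 Tet-on ROR gamma CHO cells (1,000/well) were plated 4 hr, given compounds in DMSO for 2 hr at 37 C, then induced with 1 uM final doxycycline for 16 hr. Viability was read as ATP by CellTiter-Glo luminescence after 30 min.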

[7] = target: Nuclear receptor ROR-gamma (Homo sapiens) (UniProt P51449); experiment: qHTS assay to identify small molecule antagonists of the retinoid-related orphan receptor gamma (ROR-gamma) signaling pathway (AID 1159521; note: nearly all actives have a fitted effect of over 50% in size; note: potency is the fitted concentration of half-maximal effect)
Outline: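 Test compounds were applied to Tet-on RORγ CHO cells 2 h ahead of doxycycline hyclate (1 uM final). Luciferase reporter activity was quantified by luminescence after 16 h at 37 C and 5% CO2.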

[8] = qHTS assay to identify small molecule agonists of the AP-1 signaling pathway - cell viability counter screen (AID 1159525; calls by dose curve; note: nearly all actives have a fitted effect of over 55% in size)
Outline: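 ME-180 AP-1-bla, 2500 cells/well, Opti-MEM + 0.5% dialyzed FBS; overnight 37 °C; cpd 15-pt titration, 5 h 37 °C; CellTiter-Glo 30 min RT; luminescence read; normalised to TOAB and DMSO controls.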

[9] = qHTS assay to identify small molecule agonists of the AP-1 signaling pathway (AID 1159526; calls by dose curve; note: % is set by controls: 0 for no effect and ±100 for the full control effect)
[10] = qHTS assay to identify small molecule agonists of the RXR signaling pathway - cell viability counter screen (AID 1159529)
Outline: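 Compounds dissolved in DMSO were pinned onto HEK 293T cells carrying a beta-lactamase reporter under RXR-alpha control and incubated 16 hr. Cytotoxicity was then quantified by CellTiter-Glo luminescence.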

[11] = qHTS assay to identify small molecule antagonists of the retinoid acid receptor (RAR) signaling pathway - cell viability counter screen (AID 1159551); note: % is set by controls: 0 for no effect and ±100 for the full control effect; nearly all actives have a fitted effect of over 35% in size
Outline: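 Luminescent ATP quantitation (CellTiter-Glo) gave cell viability in C3RL4 cells exposed to test chemicals for 6 h at 37 C alongside 1 uM final retinol.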

[12] = qHTS assay to identify small molecule antagonists of the retinoic acid receptor (RAR) signaling pathway (AID 1159552)
Outline: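 Test chemicals and DMSO controls were pin-transferred onto C3RL4 cells a day after seeding; retinol (1 uM final) followed at once. Luminescent reporter output was quantified after 6 hr of co-incubation and 30 min with detection reagent.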

[13] = qHTS assay to identify small molecule agonists of the retinoic acid receptor (RAR) signaling pathway (AID 1159553); note: % is set by controls: 0 for no effect and ±100 for the full control effect
Outline: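 Luminescence from a RARE-driven luciferase reporter in C3RL4 cells served as the read-out, measured after 30 min with detection reagent at room temperature. Compounds in DMSO were applied for 6 hr at 37 C following overnight seeding.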

[14] = qHTS assay to identify small molecule antagonists of the vitamin D receptor (VDR) signaling pathway - cell viability counter screen (AID 743225)
Outline: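 Compounds were pinned onto VDR-bla HEK 293T cells together with 1-alpha,25-dihydroxyvitamin D3 at 3 nM final. After 16 h at 37C and 5% CO2 plus the reporter readout, cell viability was measured by CellTiter-Glo luminescence (30 min, room temperature).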

[15] = qHTS assay to identify small molecule antagonists of the estrogen related receptor (ERR) signaling pathway (AID 1224819)
Outline: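 Seed ERR cells 2,000/well; rest 6 h at 37 C/5% CO2; pin compounds in DMSO; incubate 18 h at 37 C; add One-Glo; wait 30 min at room temperature; measure luminescence.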

[16] = qHTS assay to identify small molecule agonists of the estrogen related receptor (ERR) signaling pathway (AID 1224820); note: % is set by controls: 0 for no effect and ±100 for the full control effect
Outline: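 ERR reporter cell line (from NTP), 2,000 cells/well, incubated 6 h before compound addition, then 18 h at 37 C. Luminescence measured 30 min after One-Glo reagent at room temperature.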

CC(C)(O)C(=O)O
inactive: outcome [1] | outcome [2] | outcome [3] | outcome [4] | outcome [5] | Potency [6] | Potency [7] | outcome [8] | Potency [9] | Potency [10] | outcome [11] | outcome [12] | Potency [13]

CCCCCCCCCCCC(=O)OCC
inactive: outcome [1] | outcome [14] | outcome [2] | outcome [3] | outcome [4] | outcome [5] | Potency [6] | Potency [7] | outcome [8] | Potency [9] | Potency [10] | outcome [11] | outcome [12] | Potency [13]

CCCc1nc(C)c2c(=O)[nH]c(-c3cc(S(=O)(=O)N4CCN(CC)CC4)ccc3OCC)nn12
inactive: outcome [1] | outcome [14] | outcome [2] | outcome [3] | outcome [4] | outcome [5] | Potency [6] | Potency [7] | outcome [8] | Potency [9] | Potency [10] | outcome [11] | outcome [12] | Potency [13]

FC1(F)C(F)(F)C(F)(F)C2(F)C(F)(C1(F)F)C(F)(F)C(F)(F)C1(F)C(F)(F)C(F)(F)C(F)(F)C(F)(F)C12F (stereo not given)
inactive: outcome [1] | outcome [14] | outcome [2] | outcome [3] | outcome [4] | outcome [5] | Potency [6] | Potency [7] | outcome [8] | Potency [9] | Potency [10] | outcome [11]

Cc1c(Cl)cccc1Nc1ccccc1C(=O)O
inactive: outcome [1] | outcome [14] | outcome [2] | outcome [3] | outcome [4] | outcome [5] | Potency [6] | Potency [7] | outcome [8] | Potency [9] | outcome [11] | outcome [12]

Clc1cccc(C(c2ccc3nc[nH]c3c2)n2ccnc2)c1 (stereo not given)
inactive: outcome [1] | outcome [14] | outcome [2] | outcome [3] | outcome [4] | outcome [5] | Potency [6] | Potency [7] | outcome [8] | Potency [9] | Potency [10] | outcome [11]

CCCCCO
inactive: outcome [1] | outcome [14] | outcome [2] | outcome [3] | outcome [4] | outcome [5] | Potency [6] | Potency [7] | outcome [8] | Potency [9] | Potency [10] | outcome [11]

CC(C)(Cc1c[nH]c2ccccc12)NCC(O)COc1ccccc1C#N (stereo not given)
inactive: outcome [2] | outcome [3] | outcome [4] | outcome [5] | Potency [6] | Potency [7] | outcome [8] | Potency [9] | outcome [11] | outcome [12] | Potency [13]

CNc1ccccc1
inactive: outcome [1] | outcome [14] | outcome [2] | outcome [3] | outcome [4] | outcome [5] | Potency [6] | Potency [7] | outcome [8] | Potency [9] | Potency [10] | outcome [11]

Nc1ccc(F)cc1F
inactive: outcome [14] | outcome [2] | outcome [3] | outcome [4] | outcome [5] | Potency [6] | Potency [7] | outcome [8] | Potency [9] | Potency [10] | outcome [11]

C1CCN(CN2CCCCC2)CC1
inactive: outcome [1] | outcome [14] | outcome [2] | outcome [3] | outcome [4] | outcome [5] | Potency [6] | Potency [7] | outcome [8] | Potency [9] | Potency [10] | outcome [11]

C[C@]12CCC(=O)C=C1[C@@H]1C[C@@H]1[C@H]1[C@@H]3[C@@H]4C[C@@H]4[C@@]4(CCC(=O)O4)[C@@]3(C)CC[C@@H]12
inactive: outcome [1] | outcome [14] | outcome [2] | outcome [3] | outcome [4] | outcome [5] | Potency [6] | outcome [8] | Potency [9] | Potency [10] | outcome [11] | Potency [13]
active: Potency [7] 7.5 µM

Cc1nc2sccn2c(=O)c1CCN1CCC(=C(c2ccc(F)cc2)c2ccc(F)cc2)CC1
active: Potency [15] 19.6 µM
inactive: outcome [1] | outcome [2] | outcome [3] | outcome [4] | outcome [5] | Potency [6] | Potency [7] | outcome [8] | Potency [9] | outcome [11] | outcome [12] | outcome [16]

O=P(c1ccccc1)(c1ccccc1)c1ccccc1
inactive: outcome [1] | outcome [14] | outcome [2] | outcome [3] | outcome [4] | outcome [5] | Potency [6] | Potency [7] | outcome [8] | Potency [9] | Potency [10] | outcome [11]

COC(=O)C(C)(C)C
inactive: outcome [1] | outcome [14] | outcome [2] | outcome [3] | outcome [4] | outcome [5] | Potency [6] | Potency [7] | outcome [8] | Potency [9] | outcome [11] | outcome [12]

CC(C)NC(=O)c1ccccc1N
inactive: outcome [1] | outcome [14] | outcome [2] | outcome [3] | outcome [4] | outcome [5] | Potency [6] | Potency [7] | outcome [8] | Potency [9] | outcome [11] | outcome [12] | Potency [13]

CC1(C)CC(=O)CC(C)(C)N1
inactive: outcome [1] | outcome [14] | outcome [2] | outcome [3] | outcome [4] | outcome [5] | Potency [6] | Potency [7] | outcome [8] | Potency [9] | Potency [10] | outcome [11]

COC=O
inactive: viability change, negative = cytotoxic [14] 18% [at 6.95 µM] | activation [2] 0.465% [at 6.95 µM] | activity, negative = cytotoxic [3] -3.71% [at 6.95 µM] | activation [4] -0.899% [at 6.95 µM] | activity change, negative = cytotoxicity [5] -18.1% [at 6.95 µM] | activity, negative = cytotoxicity [6] -1.04% [at 8.39 µM] | activity change, negative = inhibition [7] -0.709% [at 8.39 µM] | viability change, negative = cytotoxic [8] 12.8% [at 6.97 µM] | activation [9] -1.7% [at 6.97 µM] | activity change, negative = cytotoxicity [11] 0.256% [at 8.39 µM] | activity, negative = inhibition [12] -0.361% [at 8.39 µM] | activation [13] 3.97% [at 8.36 µM]

COc1ccnc2c1CCCCC2S(=O)c1nc2ccccc2[nH]1 (stereo not given)
inactive: outcome [1] | outcome [14] | outcome [2] | outcome [3] | outcome [4] | outcome [5] | Potency [6] | Potency [7] | outcome [8] | Potency [9] | outcome [11] | outcome [12]

FC(F)(Cl)C(F)(Cl)Cl
inactive: outcome [1] | outcome [2] | outcome [3] | outcome [4] | outcome [5] | Potency [6] | Potency [7] | outcome [8] | Potency [9] | Potency [10] | outcome [11]
